About 83,000 compounds went through this panel and 20% of them were active in at least one assay; those are over-represented in the sample as a whole.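 Single-dose data. Exposure time 48 hours. Values below 10 considered active.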 Active and inactive are the calls of the source.
Legend:
Assay in all cases: NCI-60 one-dose screen, 48 h (100 = growth as untreated, 0 = no growth, -100 = all killed)
Conditions in all cases: 10 µM unless noted
SR leukemia = tested on: SR leukemia
RPMI-8226 leukemia = tested on: RPMI-8226 leukemia
OVCAR-8 ovarian = tested on: OVCAR-8 ovarian
OVCAR-5 ovarian = tested on: OVCAR-5 ovarian
OVCAR-4 ovarian = tested on: OVCAR-4 ovarian
SK-OV-3 ovarian = tested on: SK-OV-3 ovarian
IGROV1 ovarian = tested on: IGROV1 ovarian
OVCAR-3 ovarian = tested on: OVCAR-3 ovarian
HS 578T breast = tested on: HS 578T breast
NCI/ADR-RES ovarian = tested on: NCI/ADR-RES ovarian

Measured: growth

NC(=NCCCC1(c2ccccc2)CCCC1)Nc1ccc(Cl)cc1
active: SR leukemia -39.7% | RPMI-8226 leukemia -24.2%
inactive: OVCAR-8 ovarian 60.4% | OVCAR-5 ovarian 59.8% | OVCAR-4 ovarian 41.3% | SK-OV-3 ovarian 89% | IGROV1 ovarian 38.9% | OVCAR-3 ovarian 60.8% | HS 578T breast 65.4% | NCI/ADR-RES ovarian 67.1%

O=c1cc(CSc2nnc(-c3ccc(F)cc3)o2)c2ccc3ccccc3c2o1
inactive: SR leukemia 94.1% | RPMI-8226 leukemia 101% | OVCAR-8 ovarian 96.4% | OVCAR-5 ovarian 93% | OVCAR-4 ovarian 108% | SK-OV-3 ovarian 82.4% | IGROV1 ovarian 101% | OVCAR-3 ovarian 101% | HS 578T breast 95.5% | NCI/ADR-RES ovarian 91.8%

Fc1ccc2[nH]cc(SSc3c[nH]c4ccc(F)cc34)c2c1
active: SR leukemia -29.4% | RPMI-8226 leukemia -14% | HS 578T breast -29.2%
inactive: OVCAR-8 ovarian 40.5% | OVCAR-5 ovarian 46.8% | OVCAR-4 ovarian 46.6% | SK-OV-3 ovarian 95.2% | IGROV1 ovarian 77.8% | OVCAR-3 ovarian 50.5% | NCI/ADR-RES ovarian 17.4%

Nc1n[nH]c2cc(F)c([C@@H]3Nc4ccc5[nH]ncc5c4[C@H]4C5CCC(C5)[C@@H]34)cc12 (stereo not given in full)
active: SR leukemia 9.53% | HS 578T breast -4.82% | NCI/ADR-RES ovarian -26.9%
inactive: RPMI-8226 leukemia 32.1% | OVCAR-8 ovarian 19.5% | OVCAR-5 ovarian 30.1% | OVCAR-4 ovarian 32.1% | SK-OV-3 ovarian 20.6% | IGROV1 ovarian 15% | OVCAR-3 ovarian 12.9%

COc1cc2c(cc1O)CC[C@@H]1[C@@H]2CC[C@]2(C)[C@@H](OCCN(C)C)CC[C@@H]12
active: SR leukemia -11.6% | RPMI-8226 leukemia 5.96%
inactive: OVCAR-8 ovarian 65.6% | OVCAR-5 ovarian 78.8% | OVCAR-4 ovarian 47% | SK-OV-3 ovarian 63% | IGROV1 ovarian 73.4% | OVCAR-3 ovarian 12.5% | HS 578T breast 27% | NCI/ADR-RES ovarian 17.9%

COc1ccc(CN2c3ccccc3Sc3ccccc32)c(C(F)(F)F)c1
inactive: SR leukemia 12.1% | RPMI-8226 leukemia 28.8% | OVCAR-8 ovarian 31.1% | OVCAR-5 ovarian 65.5% | OVCAR-4 ovarian 44.2% | SK-OV-3 ovarian 17.8% | IGROV1 ovarian 43.4% | HS 578T breast 22.8% | NCI/ADR-RES ovarian 22.7%
active: OVCAR-3 ovarian 5.59%

COc1cccc(NC(=O)c2sc3nc(C)c(C(C)=O)cc3c2N)c1
inactive: SR leukemia 19% | RPMI-8226 leukemia 52.2% | OVCAR-8 ovarian 63.5% | OVCAR-5 ovarian 112% | OVCAR-4 ovarian 63.7% | SK-OV-3 ovarian 25.2% | IGROV1 ovarian 59.7% | OVCAR-3 ovarian 17.8% | HS 578T breast 43.3% | NCI/ADR-RES ovarian 34.1%

COC[C@H](C)n1c(C2CCOCC2)nc2cnc3cc(-c4c(C)noc4C)c(OC)cc3c21
inactive: SR leukemia 33.5% | RPMI-8226 leukemia 24% | OVCAR-8 ovarian 49.6% | OVCAR-5 ovarian 79.9% | OVCAR-4 ovarian 54.7% | IGROV1 ovarian 66.5% | OVCAR-3 ovarian 49.8% | HS 578T breast 12.6% | NCI/ADR-RES ovarian 54.2%
active: SK-OV-3 ovarian 7.03%

O=C1C=C(OCC=C(Cl)Cl)C(=O)c2ccccc21
inactive: SR leukemia 51.6% | RPMI-8226 leukemia 45.6% | OVCAR-8 ovarian 71.5% | OVCAR-5 ovarian 116% | OVCAR-4 ovarian 15.9% | SK-OV-3 ovarian 102% | IGROV1 ovarian 75.6% | OVCAR-3 ovarian 32.2% | HS 578T breast 55.5% | NCI/ADR-RES ovarian 33.8%

CC1=C[C@H]2c3c(c(O)c(O)c4oc(-c5ccccc5)cc(=O)c34)[C@H](c3cc(O)c(O)c4oc(-c5ccccc5)cc(=O)c34)[C@H]2C(C)(C)C1
active: SR leukemia 0.0772% | RPMI-8226 leukemia 7.2% | OVCAR-8 ovarian 8.73% | SK-OV-3 ovarian -3.99% | IGROV1 ovarian -31.1% | OVCAR-3 ovarian 7.79% | HS 578T breast 5.98%
inactive: OVCAR-5 ovarian 20% | OVCAR-4 ovarian 10.4% | NCI/ADR-RES ovarian 17.5%

CCNC(=O)Oc1ccc(/C(=C(\C)c2ccc(Cl)cc2)c2ccc(OCCN3CCCCC3)cc2)cc1
active: SR leukemia -20.8% | RPMI-8226 leukemia -4.11%
inactive: OVCAR-8 ovarian 70.4% | OVCAR-5 ovarian 74.9% | OVCAR-4 ovarian 43.7% | SK-OV-3 ovarian 63.2% | IGROV1 ovarian 56.8% | OVCAR-3 ovarian 60.8% | HS 578T breast 55.9% | NCI/ADR-RES ovarian 64.9%

CC(=O)Nc1ccc(S(=O)(=O)Nc2cccc(-c3nc(-c4ccc(NC(=O)c5cccnc5)cc4Cl)no3)c2)cc1
inactive: SR leukemia 19% | RPMI-8226 leukemia 43.8% | OVCAR-8 ovarian 38.8% | OVCAR-5 ovarian 84.7% | OVCAR-4 ovarian 53% | SK-OV-3 ovarian 20.9% | IGROV1 ovarian 54.7% | OVCAR-3 ovarian 20.7% | HS 578T breast 24.5% | NCI/ADR-RES ovarian 94.7%

O=C1/C(=C/c2ccc(Cl)cc2)SC(=S)N1CCc1ccc(O)cc1
inactive: SR leukemia 102% | RPMI-8226 leukemia 90.6% | OVCAR-8 ovarian 97.6% | OVCAR-5 ovarian 104% | OVCAR-4 ovarian 58.4% | SK-OV-3 ovarian 90.9% | IGROV1 ovarian 14.6% | OVCAR-3 ovarian 98.2% | HS 578T breast 86.1% | NCI/ADR-RES ovarian 98.5%

CCOC(=O)c1sc2nc(-c3cccc(OC)c3)nc(N3CCOCC3)c2c1C
inactive: SR leukemia 98.4% | RPMI-8226 leukemia 87.8% | OVCAR-8 ovarian 102% | OVCAR-5 ovarian 96.6% | OVCAR-4 ovarian 96.2% | SK-OV-3 ovarian 102% | IGROV1 ovarian 87.3% | OVCAR-3 ovarian 108% | HS 578T breast 104% | NCI/ADR-RES ovarian 90%

COc1ccc2nc(NC(=O)CSc3nnc4n3S(=O)(=O)c3ccccc3N4c3ccccc3)sc2c1
inactive: SR leukemia 66.6% | RPMI-8226 leukemia 66.8% | OVCAR-8 ovarian 51.2% | OVCAR-5 ovarian 94.2% | OVCAR-4 ovarian 91.8% | SK-OV-3 ovarian 100% | IGROV1 ovarian 27.7% | OVCAR-3 ovarian 104% | HS 578T breast 89.6% | NCI/ADR-RES ovarian 93.5%

O=C1c2ccccc2C(=O)c2c1ccc1[nH]c(-c3cccs3)nc21
inactive: SR leukemia 37.4% | RPMI-8226 leukemia 63.7% | OVCAR-8 ovarian 81.5% | OVCAR-5 ovarian 88.5% | OVCAR-4 ovarian 102% | SK-OV-3 ovarian 107% | IGROV1 ovarian 89.7% | OVCAR-3 ovarian 82.8% | HS 578T breast 99.2% | NCI/ADR-RES ovarian 78.7%

COc1cccc2c1C(=O)c1c(O)c3c(c(O)c1C2=O)C[C@](O)(C(=O)CO)C[C@H]3O[C@@H]1C[C@@H](NC(=O)CCCCCN(C)C2(c3ccc(F)cc3)CC3CCC2C3)[C@H](O)[C@@H](C)O1 (stereo not given in full)
inactive: OVCAR-8 ovarian 21.5% | SK-OV-3 ovarian 79.5% | IGROV1 ovarian 56% | HS 578T breast 57.6% | NCI/ADR-RES ovarian 80.2%
active: SR leukemia -45.7% | RPMI-8226 leukemia -35.4% | OVCAR-5 ovarian -51.6% | OVCAR-4 ovarian 0.206% | OVCAR-3 ovarian 5.02%

COc1ccc2c(c1)C(=O)/C(=C/c1cccnc1)CC2
active: RPMI-8226 leukemia 1.31%
inactive: SR leukemia 30.7% | OVCAR-8 ovarian 96.8% | OVCAR-5 ovarian 93% | OVCAR-4 ovarian 93.4% | SK-OV-3 ovarian 101% | IGROV1 ovarian 101% | OVCAR-3 ovarian 98.6% | HS 578T breast 115% | NCI/ADR-RES ovarian 94.8%

Cc1ccc2c(C(C[N+](=O)[O-])c3ccco3)c(-c3ccccc3)[nH]c2c1 (stereo not given)
inactive: SR leukemia 24% | RPMI-8226 leukemia 27.4% | OVCAR-8 ovarian 48.1% | OVCAR-5 ovarian 54.9% | OVCAR-4 ovarian 64.2% | SK-OV-3 ovarian 21.7% | IGROV1 ovarian 29% | OVCAR-3 ovarian 14.2% | HS 578T breast 16.2%
active: NCI/ADR-RES ovarian 7.41%

Cc1nn(-c2ccc(F)cc2)c2ncnc(Nc3ccc(NC(=O)Nc4ccc(Cl)c(C(F)(F)F)c4)cc3)c12
active: OVCAR-3 ovarian -4.21%
inactive: SR leukemia 46.1% | RPMI-8226 leukemia 19.3% | OVCAR-8 ovarian 35.4% | OVCAR-5 ovarian 70.8% | OVCAR-4 ovarian 23.8% | SK-OV-3 ovarian 65.7% | IGROV1 ovarian 31% | HS 578T breast 31.3% | NCI/ADR-RES ovarian 38.2%

COc1ccc2c(c1)C(=O)/C(=C/c1ccccn1)CC2
active: SR leukemia 7.35% | RPMI-8226 leukemia -10.3%
inactive: OVCAR-8 ovarian 85.4% | OVCAR-5 ovarian 92.1% | OVCAR-4 ovarian 83.8% | SK-OV-3 ovarian 98% | IGROV1 ovarian 85.6% | OVCAR-3 ovarian 62.1% | HS 578T breast 98.1% | NCI/ADR-RES ovarian 88.6%

COc1cc(-c2nc3cc(Cl)c(Cl)cc3[nH]2)ccc1OCC(=O)N=Nc1c(O)[nH]c2ccccc12
active: SR leukemia -27.7% | RPMI-8226 leukemia -45.2% | OVCAR-8 ovarian -59% | OVCAR-5 ovarian -75% | OVCAR-4 ovarian -92.7% | SK-OV-3 ovarian -28.2% | IGROV1 ovarian -86.8% | OVCAR-3 ovarian -98.1% | HS 578T breast -47.9%
inactive: NCI/ADR-RES ovarian 85.3%

C=CC(COC(c1ccccc1)(c1ccccc1)c1ccccc1)N(CC)CC (stereo not given)
inactive: SR leukemia 44.7% | RPMI-8226 leukemia 10.6% | OVCAR-8 ovarian 77% | OVCAR-5 ovarian 66.1% | OVCAR-4 ovarian 67.9% | SK-OV-3 ovarian 75.5% | IGROV1 ovarian 62% | OVCAR-3 ovarian 71.9% | HS 578T breast 85.7% | NCI/ADR-RES ovarian 62.4%

Cc1ccccc1COc1ccc(-c2onc(C)c2-c2ccc(Cl)cc2)cc1
inactive: SR leukemia 34% | RPMI-8226 leukemia 81% | OVCAR-8 ovarian 75.8% | OVCAR-5 ovarian 87.6% | OVCAR-4 ovarian 82.7% | SK-OV-3 ovarian 59.5% | IGROV1 ovarian 52.5% | OVCAR-3 ovarian 20.7% | HS 578T breast 59.4% | NCI/ADR-RES ovarian 39.2%

COc1cc(/C=C/c2cc(/C=C/c3ccc(O)c(OC)c3)n(-c3c(C)cccc3C)c(=O)n2)ccc1O
inactive: NCI/ADR-RES ovarian 12.6%
active: SR leukemia 0.0669% | RPMI-8226 leukemia -27.4% | OVCAR-8 ovarian 0.393% | OVCAR-5 ovarian 9.05% | OVCAR-4 ovarian 3.15% | SK-OV-3 ovarian -37.7% | IGROV1 ovarian 9.72% | OVCAR-3 ovarian 5.84% | HS 578T breast -4.97%

O=C(/C=C/c1ccc(C(F)(F)F)cc1)Nc1ccc(C=C2c3ccccc3C(=O)c3ccccc32)cc1
inactive: SR leukemia 18.6% | RPMI-8226 leukemia 10.4% | OVCAR-8 ovarian 55.7% | OVCAR-5 ovarian 84.2% | OVCAR-4 ovarian 47.5% | SK-OV-3 ovarian 77.9% | IGROV1 ovarian 111% | OVCAR-3 ovarian 44.1% | HS 578T breast 78.5% | NCI/ADR-RES ovarian 60%
